About 79,000 compounds went through this panel and 15% of them were active in at least one assay; those are over-represented in the sample as a whole. Active and inactive are the calls of the source. Rule as the data show it: active = growth inhibition above about 70%; inactive = the rest.
Experiments:
[1] = NCI Yeast Anticancer Drug Screen. Data for the rad52 strain (AID 147);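 also: 0% = growth of vehicle-treated control cultures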; settings: S. cerevisiae rad52 mutant growth inhibition, active compounds read high
Summary of the method: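 The repair-mutant yeast strain was incubated with compounds, then growth was read and inhibition derived relative to vehicle.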

[2] = NCI Yeast Anticancer Drug Screen. Data for the wt1 strain (AID 149);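 also: 0% = growth of vehicle-treated wt1 cultures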; settings: S. cerevisiae wt1 strain (SPY 50644) growth inhibition, active compounds read high
Summary of the method: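 Yeast wt1 strain exposed to compounds; growth inhibition measured relative to vehicle-treated controls.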

[3] = NCI Yeast Anticancer Drug Screen. Data for the rad50EPP+ strain (AID 151);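 also: 0% = growth of vehicle-treated control cultures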; settings: S. cerevisiae rad50 mutant strain, active compounds read high
Summary of the method: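 Vehicle-normalised growth inhibition; rad50EPP+ yeast strain, altered in DNA damage repair, compound-treated.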

[4] = NCI Yeast Anticancer Drug Screen. Data for the mgt1 strain (AID 153); settings: S. cerevisiae mgt1 mutant growth inhibition, active compounds read high
Summary of the method: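 Vehicle-normalized growth inhibition is determined in mgt1 yeast, a strain selected for a defined alteration in DNA repair or cell cycle control.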

[5] = NCI Yeast Anticancer Drug Screen. Data for the rad50 strain (AID 155);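 also: 0% = growth of vehicle-only cultures of the same strain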; settings: S. cerevisiae rad50 strain growth inhibition, active compounds read high
Summary of the method: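 Yeast carrying a defined DNA repair defect were exposed to test compounds, and growth was compared with vehicle-treated controls to give percent inhibition.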

[6] = NCI Yeast Anticancer Drug Screen. Data for the mec2-1 strain (AID 157); settings: S. cerevisiae mec2-1 strain, active compounds read high
Summary of the method: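 Mutant yeast (mec2-1) grown with compound; growth inhibition relative to vehicle control reported.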

[7] = NCI Yeast Anticancer Drug Screen. Data for the rad14 strain (AID 159);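 also: 0% = growth of vehicle-treated control cultures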; settings: S. cerevisiae rad14 strain growth inhibition, active compounds read high
Summary of the method: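 Yeast cells carrying a defined DNA-repair defect were exposed to compounds, and growth inhibition was calculated relative to vehicle-treated control cultures.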

[8] = NCI Yeast Anticancer Drug Screen. Data for the sgs1 mgt1 strain (AID 161);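 also: 0% = growth of cultures given vehicle only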; settings: S. cerevisiae sgs1 mgt1 strain, active compounds read high
Summary of the method: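 Percent growth inhibition was derived by comparing compound-exposed mutant yeast with vehicle-exposed cultures. The strain carries alterations in DNA damage repair.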

[9] = NCI Yeast Anticancer Drug Screen. Data for the CLN2oe strain (AID 163);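 also: 0% = growth of vehicle-only control cultures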; settings: S. cerevisiae CLN2oe strain, active compounds read high
Summary of the method: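 Compounds are applied to yeast harbouring a defined cell-cycle control change; reduced growth compared with vehicle-treated controls gives the value.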

[10] = NCI Yeast Anticancer Drug Screen. Data for the cln2 rad14 strain (AID 165);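 also: 0% = growth equal to vehicle treated cultures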; settings: S. cerevisiae cln2 rad14 strain, active compounds read high
Summary of the method: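 Readout is yeast growth inhibition versus vehicle-treated controls, using a strain with cln2 and rad14 alterations exposed to compound.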

[11] = NCI Yeast Anticancer Drug Screen. Data for the bub3 strain (AID 167); settings: S. cerevisiae bub3 mutant strain, active compounds read high
Summary of the method: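 Compounds were applied to a genetically altered yeast strain carrying a cell-cycle control defect. Growth inhibition was scored against vehicle-treated controls.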

[12] = NCI Yeast Anticancer Drug Screen. Data for the wt2 strain (AID 169);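 also: 0% = growth of vehicle-treated yeast cultures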; settings: S. cerevisiae wt2 strain growth inhibition, active compounds read high
Summary of the method: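 Against vehicle-treated controls, the growth of yeast exposed to each compound was compared, and the inhibition was recorded.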

[13] = NCI Yeast Anticancer Drug Screen. Data for the mlh1 strain (AID 171);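 also: 0% = growth of vehicle-treated control cultures of the same strain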; settings: S. cerevisiae mlh1 strain growth inhibition, active compounds read high
Summary of the method: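 Measured: yeast growth. Reference: vehicle-treated controls. Organism: strain with a defined alteration affecting DNA damage repair or cell cycle control, treated with compound.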

[14] = NCI Yeast Anticancer Drug Screen. Data for the sgs1 strain (AID 173);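 also: 0% = growth of vehicle-only control cultures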; settings: S. cerevisiae sgs1 mutant, active compounds read high
Summary of the method: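 Each compound was added to cultures of the altered yeast strain. Growth was recorded, and inhibition was derived by comparison with vehicle controls.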

[15] = NCI Yeast Anticancer Drug Screen. Data for the mlh1 rad18 strain (AID 175); settings: S. cerevisiae mlh1 rad18 strain growth inhibition, active compounds read high
Summary of the method: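 Genetically defined yeast (DNA repair-deficient) exposed to compounds; growth inhibition determined relative to vehicle.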

[16] = NCI Yeast Anticancer Drug Screen. Data for the rad18 strain (AID 177); settings: S. cerevisiae rad18 mutant growth inhibition, active compounds read high
Summary of the method: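 Vehicle-treated cultures served as the baseline for scoring compound-induced growth inhibition in DNA-repair-mutant yeast.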

[17] = at 5.0 µM (retest, dose inferred, filed as 0.5)
[18] = at 50.0 µM (retest, dose inferred, filed as 5.0)

Measured: growth inhibition

O=C(NCCCCN(CCCNC(=O)C(F)(F)F)Cc1ccccc1)C(F)(F)F
active: [5]; [18] 90% | [6]; [18] 75%
inactive: [1]; at 1.2 µM 30% | [1]; at 3.7 µM 36% | [1]; at 11.0 µM 31% | [1]; at 33.0 µM 33% | [1]; at 100.0 µM 35% | [2]; at 1.2 µM 5% | [2]; at 3.7 µM 9% | [2]; at 11.0 µM 4% | [2]; at 33.0 µM 6% | [2]; at 100.0 µM -10% | [3]; at 1.2 µM 5% | [3]; at 3.7 µM -6% | [3]; at 11.0 µM 4% | [3]; at 33.0 µM -2% | [3]; at 100.0 µM -18% | [4]; at 1.2 µM 22% | [4]; at 3.7 µM 33% | [4]; at 11.0 µM 32% | [4]; at 33.0 µM 26% | [4]; at 100.0 µM 7% | [5]; at 1.2 µM 32% | [5]; at 3.7 µM 33% | [5]; [17] 39% | [5]; at 11.0 µM 40% | [5]; at 33.0 µM 33% | [5]; at 50.0 µM -5.5% | [5]; at 100.0 µM 27% | [6]; at 1.2 µM 14% | [6]; at 3.7 µM 11% | [6]; [17] 14% | [6]; at 11.0 µM 14% | [6]; at 33.0 µM 0% | [6]; at 50.0 µM -9.05% | [6]; at 100.0 µM -13% | [7]; at 1.2 µM 16% | [7]; at 3.7 µM 16% | [7]; at 11.0 µM 15% | [7]; at 33.0 µM 11% | [7]; at 100.0 µM -10% | [8]; [17] -19% | [8]; [18] -11% | [8]; at 50.0 µM -5.75% | [9]; at 1.2 µM 13% | [9]; at 3.7 µM 3% | [9]; at 11.0 µM 6% | [9]; at 33.0 µM 12% | [9]; at 100.0 µM -3% | [10]; [17] 14% | [10]; [18] 8% | [10]; at 50.0 µM 26.9% | [11]; at 1.2 µM 11% | [11]; at 3.7 µM 0% | [11]; [17] 7% | [11]; at 11.0 µM 0% | [11]; at 33.0 µM -7% | [11]; [18] 0% | [11]; at 50.0 µM -14% | [11]; at 100.0 µM 0% | [12]; at 1.2 µM -4% | [12]; at 3.7 µM -6% | [12]; at 11.0 µM 2% | [12]; at 33.0 µM -12% | [12]; at 100.0 µM -12% | [13]; at 1.2 µM 22% | [13]; at 3.7 µM 33% | [13]; at 11.0 µM 32% | [13]; at 33.0 µM 26% | [13]; at 100.0 µM 7% | [14]; at 1.2 µM 40% | [14]; at 3.7 µM 41% | [14]; at 11.0 µM 44% | [14]; at 33.0 µM 15% | [14]; at 100.0 µM 36% | [15]; [17] 19% | [15]; [18] 24% | [15]; at 50.0 µM -63% | [16]; at 1.2 µM 13% | [16]; at 3.7 µM 12% | [16]; at 11.0 µM 21% | [16]; at 33.0 µM 14% | [16]; at 100.0 µM -7%

CCOP(=O)(OCC)/C(C#N)=C\c1cccc2ccccc12
active: [1]; at 33.0 µM 92% | [1]; at 100.0 µM 97% | [2]; at 33.0 µM 87% | [2]; at 100.0 µM 98% | [4]; at 33.0 µM 84% | [4]; at 100.0 µM 98% | [5]; at 33.0 µM 92% | [5]; [18] 90% | [5]; at 50.0 µM 85.7% | [5]; at 100.0 µM 98% | [6]; at 33.0 µM 85% | [6]; [18] 93% | [6]; at 50.0 µM 88.2% | [6]; at 100.0 µM 98% | [7]; at 33.0 µM 87% | [7]; at 100.0 µM 97% | [8]; [18] 90% | [8]; at 50.0 µM 89.2% | [9]; at 100.0 µM 98% | [10]; [18] 93% | [10]; at 50.0 µM 88.8% | [11]; at 33.0 µM 83% | [11]; [18] 95% | [11]; at 50.0 µM 89.2% | [11]; at 100.0 µM 97% | [12]; at 33.0 µM 82% | [12]; at 100.0 µM 98% | [13]; at 33.0 µM 89% | [13]; at 100.0 µM 98% | [14]; at 33.0 µM 93% | [14]; at 100.0 µM 99% | [15]; [18] 95% | [15]; at 50.0 µM 86.2% | [16]; at 33.0 µM 95% | [16]; at 100.0 µM 98%
inactive: [1]; at 1.2 µM -2% | [1]; at 3.7 µM -1% | [1]; at 11.0 µM 12% | [2]; at 1.2 µM 2% | [2]; at 3.7 µM 8% | [2]; at 11.0 µM 6% | [3]; at 1.2 µM 8% | [3]; at 3.7 µM 10% | [3]; at 11.0 µM 3% | [3]; at 33.0 µM 22% | [3]; at 100.0 µM 41% | [4]; at 1.2 µM -6% | [4]; at 3.7 µM -10% | [4]; at 11.0 µM -21% | [5]; at 1.2 µM -4% | [5]; at 3.7 µM 1% | [5]; [17] 14% | [5]; at 11.0 µM 22% | [6]; at 1.2 µM 4% | [6]; at 3.7 µM 16% | [6]; [17] -19% | [6]; at 11.0 µM 15% | [7]; at 1.2 µM -8% | [7]; at 3.7 µM -13% | [7]; at 11.0 µM -25% | [8]; [17] 53% | [9]; at 1.2 µM 13% | [9]; at 3.7 µM 2% | [9]; at 11.0 µM -7% | [9]; at 33.0 µM 59% | [10]; [17] 12% | [11]; at 1.2 µM -29% | [11]; at 3.7 µM -13% | [11]; [17] -3% | [11]; at 11.0 µM -41% | [12]; at 1.2 µM -6% | [12]; at 3.7 µM -2% | [12]; at 11.0 µM 2% | [13]; at 1.2 µM 11% | [13]; at 3.7 µM 10% | [13]; at 11.0 µM 17% | [14]; at 1.2 µM 22% | [14]; at 3.7 µM 23% | [14]; at 11.0 µM 43% | [15]; [17] -13% | [16]; at 1.2 µM 15% | [16]; at 3.7 µM 21% | [16]; at 11.0 µM 47%

Cc1cc(OCc2nc(N)nc(N)c2-c2ccc(Cl)c(Cl)c2)ccc1[N+](=O)[O-]
active: [5]; [18] 84% | [5]; at 50.0 µM 98.7%
inactive: [1]; at 1.2 µM 0% | [1]; at 3.7 µM 1% | [1]; at 11.0 µM 0% | [1]; at 33.0 µM -1% | [1]; at 100.0 µM -2% | [2]; at 1.2 µM 1% | [2]; at 3.7 µM 1% | [2]; at 11.0 µM 3% | [2]; at 33.0 µM 3% | [2]; at 100.0 µM 4% | [3]; at 1.2 µM -1% | [3]; at 3.7 µM -3% | [3]; at 11.0 µM -1% | [3]; at 33.0 µM -1% | [3]; at 100.0 µM -1% | [4]; at 1.2 µM 2% | [4]; at 3.7 µM 5% | [4]; at 11.0 µM 2% | [4]; at 33.0 µM 1% | [4]; at 100.0 µM 10% | [5]; at 1.2 µM 0% | [5]; at 3.7 µM 6% | [5]; [17] 51% | [5]; at 11.0 µM -3% | [5]; at 33.0 µM 2% | [5]; at 100.0 µM 2% | [6]; at 1.2 µM 2% | [6]; at 3.7 µM 3%
